# Source: the supplement of paper PMC11417369
# ± gives the standard deviation of the averaged measurements. In all, about 25,000 sequences were measured (“ln(normalized median fluorescence intensity)”: median about 10, highest 2% from about 12 on). This is one part of a sample in which the highest values are shown more often than they occur.
# Tested on: PfAP2-G AP2 domain (GST-tagged)
# Assay: gcPBM binding intensity (ln(normalized median fluorescence intensity)); higher = stronger DNA binding
# In short: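 GST-fused DNA-binding domains of P. falciparum, expressed in E. coli, were applied at about 25 μg on average for 1 h to an Agilent 4 × 180k array of primer-extended double-stranded 36-bp intergenic genomic probes and negative controls. Binding intensity is the highest Masliner-normalised natural-log median intensity across replicate spots of either probe orientation, measured with Alexa488 anti-GST antibody and a 488 nm scan.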
row,Sequence,gcPBM binding intensity (ln)
1,ATTTTTTTTTTTTTTTTTTATATGCTCTCCATGAGA [CACACA_negctrl_site1225],9.7 ± 0.2
2,CAAAGATAAAATGATGCACACAAAAGGGTGTAATAT [CACACA_site8499],10.25 ± 0.014
3,CATATATATTTTATTTGTACGTATAAAAAAACAAAA [XGTACX_site4253],11.5 ± 1.1
4,AAAAAAAAAACATACACACACACAAATATTTATATA [CACACA_site437],9.85 ± 0.11
5,TGTCTGTGCGGGTGTACACATTTCATATTACCCAAT [CACACA_site5593],11.8 ± 0.98
6,GTGAAATTATTTCCGTGTACACATAAATATATATTT [XGTACX_site3989],11.8 ± 0.99
7,CTTTAAACCCTGAACACACACAAATACACCCAAAAA [CACACA_site4297],10.7 ± 0.54
8,TTTCAAACAAAAAGACGTACACTGAAGTTATCCGTC [XGTACX_site8824],11.8 ± 1
9,ATATATATAATAAATACACACATTTATATAGATAAA [CACACA_site3254],9.925 ± 0.092
10,TAATATATTAATTTTTGTACTTAATTATATGTTTTT [XGTACX_site5654],10.9 ± 0.63
11,AATATGACGTAGTGGTGTACACACATGGTACCTTTA [XGTACX_site3147],11.7 ± 0.83
12,AATATATCTTTTTACGGCAACCATATTTTTCCCATT [CACACA_negctrl_site963],10.21 ± 0.064
13,AATCATTTATGGAAAGCATGCTAAATTAGAGTATAC [TGCATGCA_site172],10.03 ± 0.064
14,AAAAAAAAAAAACATACACACATACATACATATATA [CACACA_site8222],9.86 ± 0.099
15,ATTATATTAAAATACACACCCAAATATTAAAAAGAT [CACACA_site5613],10.4 ± 0.19
16,AAGGAGCCTATGAACACACACATGTACAGATATTAA [CACACA_site6107],11.1 ± 0.52
17,ATATATATATATATATGTACATATACACATGTGTGC [XGTACX_site168],11.2 ± 0.55
18,ATAAATATAACATATTGTACCCTTAAAAAGGAACAA [XGTACX_site352],11.7 ± 0.96
19,TAATATAGTATAGTATGTACATATAATTAGAATATT [XGTACX_site4053],11.3 ± 0.77
20,TATTTTATATGATAGGTGCATTTTTTTTTTTTTTTT [GTGCAC_site9757],10.4 ± 0.48
21,ATATATATATATATATGTACATATTTGATTTTTCTT [XGTACX_site8171],11.1 ± 0.79
22,AATTTTCAATAGTATACACACAATTCTATAAATATA [CACACA_site6650],9.84 ± 0.042

row,Sequence,gcPBM binding intensity (ln)
1,TTGGATGATTAAGGGGGACACACGTTTATATATTTA [CACACA_site338],11.4 ± 0.79
2,ATATATAATTTTTGCTGTACACAAAATATTAATTTA [XGTACX_site2057],11.5 ± 0.86
3,TTTGACAAATTATTGTGTACACAATATTATTATATA [XGTACX_site8320],11.7 ± 1
4,AATATGGTTATATATATATATATATATATATATATT [GTGCAC_negctrl_site566],9.67 ± 0.071
5,TGCATGCATTATCATAGTACATATAATGTTGTATAA [XGTACX_site2775],10.7 ± 0.45
6,TTAAAAGAAAATAGGTGTACACATAATATATACATA [XGTACX_site7697],11.8 ± 1
7,TTCTTTTTCCAATTTGCACACCACAAAATTATATAT [CACACA_site2909],10.5 ± 0.28
8,TAAATATAAGTGTACATACACACTTTACAATCTCAT [CACACA_site3006],11.3 ± 0.72
9,GTACAAATGTTGTGTATATATACACACATACATATA [XGTACX_negctrl_site276],10.9 ± 0.46
10,TATATATATATATATTGTACATATATTATTATATAT [XGTACX_site7447],10.9 ± 0.53
11,AAAAAATTAATATTGACACACATTTTTAAGAATAAT [CACACA_site239],10.1 ± 0.16
12,TATATATATATATATAGTACGCACACATAGTTGCAA [XGTACX_site5875],11.1 ± 0.67
13,ATAAATATTTACAAAAGTACACATAACTTTAGATAT [XGTACX_site1685],11.4 ± 0.9
14,AAATGCGCCATGTGTACACATATATATATATATATA [CACACA_site4649],11.5 ± 0.88
15,CTTCCTTAGGAATGTACACACATATAAAATATGTTG [CACACA_site6355],11.4 ± 0.84
16,ATGAAAATTATAAAGTGTACATATAGAAACATTTAC [XGTACX_site8047],11.4 ± 0.99
17,AATATACACCCGTGTACACAAATATTTACAAAACGT [CACACA_site4786],11.7 ± 1.1
18,AAAAATTCATTTTTATGTACGTACAAATTCTTCGTT [XGTACX_site2471],11.8 ± 0.87
19,GTATATATGTATGTATGTACGTATATAGTTATGTAT [XGTACX_site6769],11.6 ± 0.93
20,CGTTAAAGGGAATGTATACACACGTTTCTCTATGTT [CACACA_site1198],10.2 ± 0.16
21,AAAAGAAATATTTATACACACACACTAACATATATA [CACACA_site8580],10.09 ± 0.035
22,TATAAATATTATAATTGTACATATTATAAAAATTTT [XGTACX_site2719],11 ± 0.75

row,Sequence,gcPBM binding intensity (ln)
1,TTTCGTAAACAAATTTGTACGTACAAATTTATAAAT [XGTACX_site8175],11.7 ± 1.1
2,GCTATATATTACAATCGTACAATATATATATATATA [XGTACX_site6730],10.8 ± 0.68
3,AAAAAATACTTATAAAGTACTAATATATATAAGCAG [XGTACX_site743],10.9 ± 0.48
4,AATAATAGAAAAAGGTGTACTTATAAACATATACAC [XGTACX_site6921],11.5 ± 0.83
5,TACATACACAGACACACACACATATATATATATATA [CACACA_site3557],10.2 ± 0.38
6,ACACATACAACGTGGTGTACAAATAATTATAATCAA [XGTACX_site2287],11.1 ± 0.4
7,TATATATATATTATATGTACACAAGGAAATATGCAT [XGTACX_site5637],11.5 ± 0.75
8,TTATTGTACTTGCTCGCATGCAATAAAAATATATTA [TGCATGCA_site580],11.2 ± 1.1
9,GTTTTCTAGTGGGGGTGTACATATTTATATTTAATA [XGTACX_site8378],11.7 ± 0.86
10,TAGAAGCATTGACACACACACATACATACACATACA [CACACA_site6802],10.2 ± 0.26
11,AACCACATGGTGTAATGTACATTACCTTAACAATAA [XGTACX_site3055],10.7 ± 0.42
12,TTATATATTTTTATGTGTACTTATATATATATATAT [XGTACX_site6211],11.7 ± 1.1
13,ATATAAAAAAATTGCACACATAAATATATACATATA [CACACA_site1218],10.12 ± 0.064
14,TTATTTTTTTATTCATGTACACAAGAACATTTCATT [XGTACX_site5744],11.3 ± 0.67
15,CTTTTTTTCTTTCCAAGTACTAAATTCATACAAATT [XGTACX_site2605],10.8 ± 0.51
16,TATTTTTTTTTTTTTTTTTTTACCTTTCCACTCAAA [CACACA_negctrl_site1454],9.84 ± 0.34
17,ATTCTACGCACGCGCACACACAACAAAAAAAAAAAA [CACACA_site3538],10.8 ± 0.68
18,AGATAAAAAAAGTACACACACACATATATATATATA [CACACA_site3072],11.6 ± 0.93
19,AATAATACACAATTTTGTACGTATTTAAAATATATT [XGTACX_site45],11.3 ± 0.87
20,CATATTAGGACAAAGTGTACATATATATATATATAT [XGTACX_site1172],11.4 ± 0.86
21,ATATATATATATATATGTACTAAATATTCATCCTTA [XGTACX_site6039],11 ± 0.65
22,TATATATATATATATGCATGTACATATATTTGTTAT [TGCATGCA_site379],11.1 ± 0.42

row,Sequence,gcPBM binding intensity (ln)
1,ATTAGGCATATTTTCTGTACACAATAATAAAAAAAA [XGTACX_site3957],11.6 ± 0.91
2,TATACACATATATAAACACACAAAAAAAAAAAAAAA [CACACA_site7041],9.78 ± 0.53
3,AATAAATATATTAAAAGTACACAAATATTATTTAAT [XGTACX_site2482],11.4 ± 0.76
4,AAAAATATATAAACACGTACACACACATATATGTAT [XGTACX_site7436],11.6 ± 0.88
5,TATATATATATGTGTACACAATTTATCTGTATTTAT [CACACA_site5945],11.8 ± 0.93
6,ATAATAAGAAAAAAAAAAAAAAAAAAAAAAAAAAAA [TGCATGCA_negctrl_site377],9.59 ± 0.58
7,AAATTAATGTATATGTGAAGCAAGGGATGCGGCAGA [CACACA_negctrl_site406],10.2 ± 0.12
8,CAAACCTATATACAAACATGCAATCCACATATTGGT [TGCATGCA_site756],9.99 ± 0.13
9,GAAAAAAAAAAAAGGGGTACATTTATTTTATCAATA [XGTACX_site8331],11.5 ± 1
10,AAAAAAAAAAAAAAAAGTACAAATAAAAAAAAAATA [XGTACX_site4814],11.4 ± 0.85
11,TTTTTTAAATTTTGAATTATAACTACATTAAAGAAA [GTGCAC_negctrl_site279],9.8 ± 0.33
12,TATGTATTCATATGTTGTACATTATATATAATAAGT [XGTACX_site6589],11.2 ± 0.79
13,TTTATTGAACGTACACATATATATATGTATATATTT [TGCATGCA_negctrl_site141],11.3 ± 0.88
14,TTACCTCTTTGAAATATACACACTAAACATATCAAC [CACACA_site2455],10.1 ± 0.13
15,CCAAAAAATATATGTAGTACTACATTATTAAATATG [XGTACX_site5128],11.6 ± 0.83
16,TTGTTCTATATATATGCATGCACGTATGTTAAATTA [TGCATGCA_site659],10.3 ± 0.33
17,GAATAATATGGACATACACACATATACATACATATA [CACACA_site2114],10.9 ± 0.51
18,GGAAACCTTTTTTTTACACACAATATATTAAGACTT [CACACA_site4899],9.86 ± 0.014
19,GAAAGAATAAAATTTACACACATATATATATACATA [CACACA_site2250],9.745 ± 0.035
20,CATATAATATAATTATGTACATATATAATAATATAC [XGTACX_site5278],11.2 ± 0.69
21,TTTTTTTTTTTCTTTTGTACGTATAAAATTATATAA [XGTACX_site2453],11.5 ± 0.66
22,TATACATTTATGTACACACACATATCTGTATATTTA [CACACA_site5617],11.5 ± 0.97
